From PubChem BioAssay AID1159580 (chemical genetic matrix, 2015)
Several values for one entry are separate records, joined by “and”; a condition that tells them apart may be missing. Equal values may be shown once. About 2,000 (36%) of roughly 5,500 compounds were called active. Roughly 18% stayed inconclusive and do not appear here. No stated cut-off is given here; in the data, active means normalized growth mostly below about 0.91 (no sharp cut-off); inconclusive means no clear call, values can overlap the other calls; inactive means mostly above about 0.92. This is one part of the list.

Test: chemical genetic growth profiling, strain panel (AID 1159580);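 further: tested at 20 µM; growth read once vehicle control cultures reached saturation at 30 °C; 1 = growth at the plate median or of vehicle wells; lower values mean less growth of the strain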
Conditions: S. cerevisiae deletion strains, growth OD

Measured: normalized growth

CC1CCC2(OC1)OC1CC3C4CC[C@H]5C[C@@H](O)CC[C@]5(C)C4CC(=O)[C@]3(C)C1C2C (stereo partly specified)
inactive: locus YAL013W, strain DEP1, active compounds read low 1.01 | locus YAL021C, strain ccr4, active compounds read low 0.997 | locus YAL026C, strain drs2, active compounds read low 1.03 | locus YAL030W, strain snc1, active compounds read low 1.01 | locus YBL061C, strain skt5, active compounds read low 1.02 | locus YBR009C, strain hhf1, active compounds read low 0.983 | locus YBR021W, strain FUR4, active compounds read low 0.991 | locus YBR023C, strain chs3, active compounds read low 1.02 | locus YBR171W, strain sec66, active compounds read low 1.02 | locus YBR229C, strain ROT2, active compounds read low 1.01 | locus YBR231C, strain swc5, active compounds read low 0.996 | locus YBR279W, strain paf1, active compounds read low 1.01 | locus YCL011C, strain gbp2, active compounds read low 1.04 | locus YCL016C, strain dcc1, active compounds read low 1.01 | locus YCL029C, strain bik1, active compounds read low 0.973 | locus YCL061C, strain MRC1, active compounds read low 1.02 | locus YCL069W, strain vba3, active compounds read low 1.02 | locus YCR088W, strain abp1, active compounds read low 1.03 | locus YDL005C, strain med2, active compounds read low 1.01 | locus YDL035C, strain GPR1, active compounds read low 1.01 | locus YDL040C, strain nat1, active compounds read low 1.01 | locus YDL074C, strain BRE1, active compounds read low 0.974 | locus YDL101C, strain DUN1, active compounds read low 1.01 | locus YDL134C, strain PPH21, active compounds read low 1.01 | locus YDL185W, strain tfp1, active compounds read low 0.981 | locus YDL192W, strain arf1, active compounds read low 0.992 | locus YDR001C, strain nth1, active compounds read low 1.01 | locus YDR069C, strain doa4, active compounds read low 1 | locus YDR101C, strain arx1, active compounds read low 0.974 | locus YDR137W, strain rgp1, active compounds read low 1.02 | locus YDR150W, strain NUM1, active compounds read low 1.01 | locus YDR159W, strain sac3, active compounds read low 0.962 | locus YDR162C, strain NBP2, active compounds read low 1.01 | locus YDR195W, strain ref2 1.04 | locus YDR297W, strain sur2, active compounds read low 0.995 | locus YDR318W, strain mcm21, active compounds read low 0.975 | locus YDR334W, strain swr1, active compounds read low 1.01 | locus YDR335W, strain msn5, active compounds read low 1.02 | locus YDR388W, active compounds read low 0.982 | locus YDR392W, strain spt3, active compounds read low 0.866 | locus YDR502C, strain sam2, active compounds read low 0.98 | locus YEL003W, strain gim4, active compounds read low 0.999 | locus YEL037C, strain rad23, active compounds read low 1.02 | locus YEL061C, strain CIN8 (second series), active compounds read low 1.01 | locus YEL061C, strain CIN8, active compounds read low 1.01 | locus YER015W, strain faa2, active compounds read low 1 | locus YER016W, strain bim1, active compounds read low 1.01 | locus YER110C, active compounds read low 0.978 | locus YER111C, strain swi4, active compounds read low 1.01 | locus YER155C, strain BEM2 (second series), active compounds read low 0.97 | locus YER155C, strain BEM2, active compounds read low 1.01 | locus YER167W, strain BCK2, active compounds read low 1.01 | locus YFR010W, strain ubp6, active compounds read low 0.997 | locus YGL078C, strain dbp3, active compounds read low 0.982 | locus YGL086W, strain mad1, active compounds read low 0.998 | locus YGL167C, strain pmr1, active compounds read low 1.01 | locus YGL173C, strain kem1, active compounds read low 0.992 | locus YGL227W, strain vid30, active compounds read low 1.02 | locus YGL240W, strain doc1, active compounds read low 1 | locus YGL248W, strain PDE1, active compounds read low 1.02 | locus YGL253W, strain hxk2, active compounds read low 1.01 | locus YGR078C, strain PAC10, active compounds read low 0.989 | locus YGR135W, strain pre9, active compounds read low 0.987 | locus YGR229C, strain SMI1, active compounds read low 1 | locus YGR252W, strain gcn5, active compounds read low 0.992 | locus YHR013C, strain ard1, active compounds read low 1.02 | locus YHR027C, strain rpn1, active compounds read low 1.02 | locus YHR030C, strain SLT2, active compounds read low 1.01 and 0.963 | locus YHR079C, strain IRE1 (second series), active compounds read low 0.988 | locus YHR079C, strain IRE1, active compounds read low 0.962 | locus YHR094C, strain hxt1, active compounds read low 0.991 | locus YHR129C, strain ARP1, active compounds read low 1 | locus YHR142W, strain chs7, active compounds read low 1.03 | locus YHR200W, strain rpn10, active compounds read low 0.987 | locus YIL066C, strain RNR3, active compounds read low 1.01 | locus YIL073C, strain SPO22, active compounds read low 0.983 | locus YIL125W, strain kgd1, active compounds read low 0.989 | locus YIR030C, strain dcg1, active compounds read low 0.984 | locus YJL092W, strain hpr5, active compounds read low 1.01 | locus YJL095W, strain BCK1 (second series), active compounds read low 1.01 | locus YJL095W, strain BCK1, active compounds read low 1 and 0.964 | locus YJL115W, strain asf1, active compounds read low 1.03 | locus YJL129C, strain trk1, active compounds read low 1.04 | locus YJL134W, strain LCB3, active compounds read low 1.01 | locus YJL154C, strain vps35, active compounds read low 1.03 | locus YJL164C, strain tpk1, active compounds read low 0.989 | locus YJL166W, strain qcr8, active compounds read low 1 | locus YJL168C, strain set2, active compounds read low 0.986 | locus YJL187C, strain SWE1 (second series), active compounds read low 0.997 | locus YJR043C, strain POL32, active compounds read low 1 | locus YJR066W, strain TOR1, active compounds read low 0.927
